# Results as given in PubChem BioAssay (NCI).
# This is part of a sample that, as a whole, favours compounds with a hit. Of some 79,000 tested, about 15% had one in any assay. Values without a mark were called inactive. Active and inactive are the calls of the source. Rule as the data show it: active = growth inhibition above about 70%; inactive = the rest.
# Tests used:
# [1] = NCI Yeast Anticancer Drug Screen. Data for the wt2 strain (AID 169);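 also: 0% = growth of vehicle-treated yeast cultures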; settings: S. cerevisiae wt2 strain growth inhibition, hits give high values
# Summary of the method: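 Values express reduction in yeast growth under compound treatment, referenced to vehicle-treated cells.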
# [2] = NCI Yeast Anticancer Drug Screen. Data for the mlh1 strain (AID 171);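 also: 0% = growth of vehicle-treated control cultures of the same strain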; settings: S. cerevisiae mlh1 strain growth inhibition, hits give high values
# Summary of the method: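 Steps: expose the defined-mutant yeast strain to compound; expose a parallel culture to vehicle; measure growth; express compound effect as inhibition relative to the vehicle culture.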
# [3] = NCI Yeast Anticancer Drug Screen. Data for the sgs1 strain (AID 173);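 also: 0% = growth of vehicle-only control cultures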; settings: S. cerevisiae sgs1 mutant, hits give high values
# Summary of the method: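 Treat defined-mutant yeast with compound; measure growth; calculate inhibition relative to vehicle-treated cells.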
# [4] = NCI Yeast Anticancer Drug Screen. Data for the mlh1 rad18 strain (AID 175); settings: S. cerevisiae mlh1 rad18 strain growth inhibition, hits give high values
# Summary of the method: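 Test agents were incubated with a yeast strain of defined genotype (DNA damage repair defect). Inhibition of growth was derived by comparison with vehicle-exposed cultures.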
# [5] = NCI Yeast Anticancer Drug Screen. Data for the rad18 strain (AID 177); settings: S. cerevisiae rad18 mutant growth inhibition, hits give high values
# Summary of the method: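 A genetically defined yeast mutant impaired in DNA damage repair was treated with test compounds, then its growth was measured against cultures receiving vehicle alone.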
# [6] = NCI Yeast Anticancer Drug Screen. Data for the rad52 strain (AID 147);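 also: 0% = growth of vehicle-treated control cultures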; settings: S. cerevisiae rad52 mutant growth inhibition, hits give high values
# Summary of the method: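 Screen used a yeast mutant impaired in DNA repair. After compound exposure, growth was measured. Values reflect inhibition compared with vehicle-treated cells.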
# [7] = NCI Yeast Anticancer Drug Screen. Data for the wt1 strain (AID 149);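 also: 0% = growth of vehicle-treated wt1 cultures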; settings: S. cerevisiae wt1 strain (SPY 50644) growth inhibition, hits give high values
# Summary of the method: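 Compounds are added to wt1 yeast cultures. Growth is then measured. Inhibition is expressed relative to vehicle-treated controls.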
# [8] = NCI Yeast Anticancer Drug Screen. Data for the rad50EPP+ strain (AID 151);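 also: 0% = growth of vehicle-treated control cultures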; settings: S. cerevisiae rad50 mutant strain, hits give high values
# Summary of the method: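 Exposing the rad50EPP+ strain to each compound, growth was compared with vehicle-only cultures to give inhibition.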
# [9] = NCI Yeast Anticancer Drug Screen. Data for the mgt1 strain (AID 153); settings: S. cerevisiae mgt1 mutant growth inhibition, hits give high values
# Summary of the method: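 Genetically defined yeast (mgt1) treated with compound; inhibition of growth expressed against vehicle-treated controls.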
# [10] = NCI Yeast Anticancer Drug Screen. Data for the rad50 strain (AID 155);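 also: 0% = growth of vehicle-only cultures of the same strain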; settings: S. cerevisiae rad50 strain growth inhibition, hits give high values
# Summary of the method: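 Inhibition values express reduced yeast growth in compound-treated cultures relative to vehicle-treated controls.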
# [11] = NCI Yeast Anticancer Drug Screen. Data for the mec2-1 strain (AID 157); settings: S. cerevisiae mec2-1 strain, hits give high values
# Summary of the method: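 Readout is yeast growth inhibition, normalised to vehicle-treated controls, in the mec2-1 strain exposed to compound.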
# [12] = NCI Yeast Anticancer Drug Screen. Data for the rad14 strain (AID 159);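 also: 0% = growth of vehicle-treated control cultures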; settings: S. cerevisiae rad14 strain growth inhibition, hits give high values
# Summary of the method: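 A mutant yeast strain defective in DNA damage repair is treated with compound; inhibition of its growth is scored against untreated, vehicle-exposed cultures.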
# [13] = NCI Yeast Anticancer Drug Screen. Data for the sgs1 mgt1 strain (AID 161);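 also: 0% = growth of cultures given vehicle only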; settings: S. cerevisiae sgs1 mgt1 strain, hits give high values
# Summary of the method: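 Yeast cells carrying a defined DNA-repair defect were exposed to test compounds. Growth inhibition was measured relative to vehicle-treated controls.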
# [14] = NCI Yeast Anticancer Drug Screen. Data for the CLN2oe strain (AID 163);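 also: 0% = growth of vehicle-only control cultures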; settings: S. cerevisiae CLN2oe strain, hits give high values
# Summary of the method: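 Values reflect how much compound exposure reduced yeast growth, referenced to vehicle-exposed cells. Assay organism is a strain with a defined genetic change affecting cell-cycle control.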
# [15] = NCI Yeast Anticancer Drug Screen. Data for the cln2 rad14 strain (AID 165);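 also: 0% = growth equal to vehicle treated cultures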; settings: S. cerevisiae cln2 rad14 strain, hits give high values
# Summary of the method: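 Relative to vehicle controls, growth inhibition of compound-treated cln2 rad14 yeast was recorded.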
# [16] = NCI Yeast Anticancer Drug Screen. Data for the bub3 strain (AID 167); settings: S. cerevisiae bub3 mutant strain, hits give high values
# Summary of the method: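 Steps: expose the mutant yeast strain to compound; grow alongside vehicle-treated cultures; measure growth; express inhibition against the vehicle cultures.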
# [17] = at 5.0 µM (retest, dose inferred, filed as 0.5)
# [18] = at 50.0 µM (retest, dose inferred, filed as 5.0)
smiles,measurement,setting,value
CC(=O)NC(c1nc2cc(C)c(C)cc2[nH]1)c1nc2cc(C)c(C)cc2[nH]1,growth inhibition,[1]; at 1.2 µM,-27%
same,growth inhibition,[1]; at 3.7 µM,-25%
same,growth inhibition,[1]; at 11.0 µM,-20%
same,growth inhibition,[1]; at 33.0 µM,20%
same,growth inhibition,[1]; at 100.0 µM,60%
same,growth inhibition,[2]; at 1.2 µM,-45%
same,growth inhibition,[2]; at 3.7 µM,-33%
same,growth inhibition,[2]; at 11.0 µM,-17%
same,growth inhibition,[2]; at 33.0 µM,19%
same,growth inhibition,[2]; at 100.0 µM,64%
same,growth inhibition,[3]; at 1.2 µM,-4%
same,growth inhibition,[3]; at 3.7 µM,-2%
same,growth inhibition,[3]; at 11.0 µM,-1%
same,growth inhibition,[3]; at 33.0 µM,36%
same,growth inhibition,[3]; at 100.0 µM,73% (active)
same,growth inhibition,[4]; [17],35%
same,growth inhibition,[4]; [18],95% (active)
same,growth inhibition,[4]; at 50.0 µM,37.6%
same,growth inhibition,[5]; at 1.2 µM,-4%
same,growth inhibition,[5]; at 3.7 µM,1%
same,growth inhibition,[5]; at 11.0 µM,6%
same,growth inhibition,[5]; at 33.0 µM,22%
same,growth inhibition,[5]; at 100.0 µM,55%
CC(C)CCC[C@@H](C)[C@H]1CC[C@H]2[C@@H]3CC[C@H]4C[C@H](N)CC[C@]4(C)[C@H]3CC[C@]12C,growth inhibition,[6]; at 1.2 µM,-2%
same,growth inhibition,[6]; at 3.7 µM,2%
same,growth inhibition,[6]; at 11.0 µM,-3%
same,growth inhibition,[6]; at 33.0 µM,-7%
same,growth inhibition,[6]; at 100.0 µM,-6%
same,growth inhibition,[7]; at 1.2 µM,-1%
same,growth inhibition,[7]; at 3.7 µM,0%
same,growth inhibition,[7]; at 11.0 µM,-3%
same,growth inhibition,[7]; at 33.0 µM,-2%
same,growth inhibition,[7]; at 100.0 µM,1%
same,growth inhibition,[8]; at 1.2 µM,0%
same,growth inhibition,[8]; at 3.7 µM,2%
same,growth inhibition,[8]; at 11.0 µM,7%
same,growth inhibition,[8]; at 33.0 µM,7%
same,growth inhibition,[8]; at 100.0 µM,7%
same,growth inhibition,[9]; at 1.2 µM,-3%
same,growth inhibition,[9]; at 3.7 µM,-2%
same,growth inhibition,[9]; at 11.0 µM,-2%
same,growth inhibition,[9]; at 33.0 µM,-2%
same,growth inhibition,[9]; at 100.0 µM,2%
same,growth inhibition,[10]; at 1.2 µM,1%
same,growth inhibition,[10]; at 3.7 µM,4%
same,growth inhibition,[10]; [17],-19%
same,growth inhibition,[10]; at 11.0 µM,4%
same,growth inhibition,[10]; at 33.0 µM,-2%
same,growth inhibition,[10]; [18],49%
same,growth inhibition,[10]; at 50.0 µM,27.1%
same,growth inhibition,[10]; at 100.0 µM,-2%
same,growth inhibition,[11]; at 1.2 µM,0%
same,growth inhibition,[11]; at 3.7 µM,-1%
same,growth inhibition,[11]; [17],-9%
same,growth inhibition,[11]; at 11.0 µM,-2%
same,growth inhibition,[11]; at 33.0 µM,-2%
same,growth inhibition,[11]; [18],-12%
same,growth inhibition,[11]; at 50.0 µM,46.2%
same,growth inhibition,[11]; at 100.0 µM,-3%
same,growth inhibition,[12]; at 1.2 µM,-1%
same,growth inhibition,[12]; at 3.7 µM,1%
same,growth inhibition,[12]; at 11.0 µM,-1%
same,growth inhibition,[12]; at 33.0 µM,-4%
same,growth inhibition,[12]; at 100.0 µM,-1%
same,growth inhibition,[13]; [17],-9%
same,growth inhibition,[13]; [18],53%
same,growth inhibition,[13]; at 50.0 µM,-1.6%
same,growth inhibition,[14]; at 1.2 µM,-7%
same,growth inhibition,[14]; at 3.7 µM,-5%
same,growth inhibition,[14]; at 11.0 µM,-4%
same,growth inhibition,[14]; at 33.0 µM,-16%
same,growth inhibition,[14]; at 100.0 µM,-7%
same,growth inhibition,[15]; [17],-10%
same,growth inhibition,[15]; [18],-3%
same,growth inhibition,[15]; at 50.0 µM,19.2%
same,growth inhibition,[16]; at 1.2 µM,-2%
same,growth inhibition,[16]; at 3.7 µM,-4%
same,growth inhibition,[16]; [17],-3%
same,growth inhibition,[16]; at 11.0 µM,-6%
same,growth inhibition,[16]; at 33.0 µM,-4%
same,growth inhibition,[16]; [18],52%
same,growth inhibition,[16]; at 50.0 µM,15.1%
same,growth inhibition,[16]; at 100.0 µM,-2%
same,growth inhibition,[1]; at 1.2 µM,8%
same,growth inhibition,[1]; at 3.7 µM,-8%
same,growth inhibition,[1]; at 11.0 µM,6%
same,growth inhibition,[1]; at 33.0 µM,-4%
same,growth inhibition,[1]; at 100.0 µM,5%
same,growth inhibition,[2]; at 1.2 µM,-2%
same,growth inhibition,[2]; at 3.7 µM,-2%
same,growth inhibition,[2]; at 11.0 µM,-4%
same,growth inhibition,[2]; at 33.0 µM,-7%
same,growth inhibition,[2]; at 100.0 µM,-3%
same,growth inhibition,[3]; at 1.2 µM,-3%
same,growth inhibition,[3]; at 3.7 µM,-22%
same,growth inhibition,[3]; at 11.0 µM,6%
same,growth inhibition,[3]; at 33.0 µM,6%
same,growth inhibition,[3]; at 100.0 µM,13%
same,growth inhibition,[4]; [17],2%
same,growth inhibition,[4]; [18],55%
same,growth inhibition,[4]; at 50.0 µM,39.9%
same,growth inhibition,[5]; at 1.2 µM,-1%
same,growth inhibition,[5]; at 3.7 µM,0%
same,growth inhibition,[5]; at 11.0 µM,3%
same,growth inhibition,[5]; at 33.0 µM,-6%
same,growth inhibition,[5]; at 100.0 µM,3%
